BAZ2B inh: inhibitors of human BAZ2B bromodomain. Potency, µM (highest dose often 114 µM), most hits filed as inhibitors. Q9UIF8. AlphaScreen BAZ2B-H3K14Ac peptide displacement. 4.4% of 360,000 active; further: nearly all actives have a fitted effect of over 60% in size
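Multi-concentration screen (max 110 uM) measuring displacement of acetylated histone H3 peptide from BAZ2B by AlphaScreen, using 50 nM protein, 50 nM peptide and 10 ug/mL streptavidin donor plus Ni-chelate acceptor beads.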
GLS inhibitor: blocks human kidney-isoform glutaminase activity; O94925; GLS enzymatic activity, qHTS titration; Potency, µM (titrated, usually from 45.5 µM), most hits filed as inhibitors; 0.21% of 410,000 active; AID 624170
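hKGA; 45 mM KH2PO4 pH 8.2 + 0.02% Tween-20; cpd via pin tool; 1 mM Gln soln; GluOx/HRP/Amplex Red; RT 30 min; fluor. t0 & final.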
HP1b chromo inh: HP1-beta chromodomain-methylated histone interaction inhibition; P83916; AlphaScreen HP1-beta / biotin-H3K9me3 peptide binding; Potency, µM (titrated, usually from 114 µM), most hits filed as inhibitors; 0.56% of 390,000 active; AID 540317; further: nearly all actives have a fitted effect of over 70% in size
Target sequence (P83916 whole entry, looked up): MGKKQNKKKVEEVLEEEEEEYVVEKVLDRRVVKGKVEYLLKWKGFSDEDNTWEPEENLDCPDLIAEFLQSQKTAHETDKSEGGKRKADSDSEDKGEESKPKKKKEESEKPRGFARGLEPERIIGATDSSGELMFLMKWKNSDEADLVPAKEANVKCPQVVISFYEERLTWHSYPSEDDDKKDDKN
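AlphaScreen: HP1-beta (50 nM) preformed 30 min with biotin-H3(1-18)K9me3 peptide (50 nM) in PBS pH 7.4, 0.01% Tween-20. Compound added for 30 min at RT, then streptavidin donor/nickel chelate acceptor beads (10 ug/mL) for 30 min.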
JMJD2A Tudor: JMJD2A Tudor domain (human) inhibition | AlphaScreen JMJD2A-Tudor / H3K4me3 peptide binding | 4.4% of 390,000 active | AID 504339 | O75164 | Potency, µM (titrated, usually from 114 µM), most hits filed as inhibitors; further: nearly all actives have a fitted effect of over 50% in size
G9a block: G9a (human) methyltransferase inhibition; Q96KQ7; G9a H3K9 monomethylation, AlphaScreen, 2 h; Potency, µM (doses to about 102 µM), most hits filed as inhibitors; 8.8% of 350,000 active; AID 504332; further: nearly all actives have a fitted effect of over 75% in size
Target sequence (Q96KQ7 913-1193 limits assumed): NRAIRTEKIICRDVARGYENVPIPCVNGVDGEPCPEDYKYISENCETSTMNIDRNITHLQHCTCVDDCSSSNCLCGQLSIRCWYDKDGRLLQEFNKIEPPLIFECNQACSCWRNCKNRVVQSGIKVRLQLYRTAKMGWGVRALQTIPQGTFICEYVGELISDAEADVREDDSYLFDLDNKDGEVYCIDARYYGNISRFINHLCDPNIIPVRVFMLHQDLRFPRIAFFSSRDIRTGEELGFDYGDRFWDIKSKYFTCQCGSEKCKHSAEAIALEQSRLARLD
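AlphaScreen detection with an anti-monomethyl H3K9 antibody quantified product after a 2 h room-temperature reaction containing 500 nM biotinylated H3K9 peptide, 20 µM SAM and 20 nM enzyme, which had been preincubated 15 min with compound.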
Large screens that a line does not name were inactive. In the library only some 10% were active in any assay of this set; here they are far more common. The call rests on the fitted dose curve; in most records, active means well fitted curve in the direction sought with a large enough effect; inconclusive means small, poorly fitted or top-dose-only effect, or another doubt; inactive means no such curve, though single readings can be large; an effect the other way counts as inactive or inconclusive.

COc1ccc(C(=O)C2CCCN(C(=O)c3ccc(CSC)o3)C2)cc1F (configuration not stated)	G9a block 32µM
CN(C)S(=O)(=O)c1ccc(C(=O)NCC2CC2(Cl)Cl)cc1 (configuration not stated)	JMJD2A Tudor 13µM
O=C(COC(=O)CN1C(=O)c2ccccc2C1=O)Nc1ccccc1[N+](=O)[O-]	none
OCCN(Cc1ccccc1)Cc1cccc(C(F)(F)F)c1	BAZ2B inh inconclusive, HP1b chromo inh inconclusive, JMJD2A Tudor 7.94µM, G9a block 17.8µM
Cc1nnc(NC(=O)CCCCCN2C(=O)C3C4C=CC(C4)C3C2=O)s1 (configuration not stated)	none
COc1ccc(C(=O)Nc2ccc(S(=O)(=O)N3CCCCC3C)cc2)c(OC)c1OC (configuration not stated)	none
COc1ccccc1CN1CCCC(CN(CCN(C)C)C(=O)C2CCCC2)C1 (configuration not stated)	none
Cc1ccc(N/N=C/c2c(O)cc(C)oc2=O)cc1	BAZ2B inh inconclusive, G9a block inconclusive
O=C(CNc1ccc2ccccc2c1)N/N=C/c1ccccn1	G9a block 4µM
Cc1cccc(CSc2nc(=O)c3c(n2C)NC(=O)CC3c2cc(F)cc(F)c2)c1 (configuration not stated)	none
CCN(CC)C(=O)CSc1nnc(-c2ccccc2)o1	G9a block 79.4µM
CCOC(=O)Cc1nnc(NC(=O)CSc2ccc(Cl)cc2)s1	none
N#C/C(=C/c1ccc(O)c(O)c1)C(=O)NCc1ccc(Cl)cc1	BAZ2B inh 35µM, HP1b chromo inh 28µM, JMJD2A Tudor 13µM, G9a block 11µM
CC[n+]1ccccc1/C=C1\Sc2ccc(C)cc2N1C	BAZ2B inh inconclusive, JMJD2A Tudor inconclusive
CN1C(=O)CC(N2CCN(CCN=CC3=C(O)CC(C)(C)CC3=O)CC2)C1=O (configuration not stated)	none
Cc1cc(=O)[nH]c(/N=C(\N)Nc2cccc3ccccc23)n1	BAZ2B inh 56µM, JMJD2A Tudor inconclusive, G9a block 79µM
Oc1ccc(N=Nc2ccccc2C(F)(F)F)c2cccnc12	BAZ2B inh 5.6µM, JMJD2A Tudor 10µM
COc1cc(/C=C/C(=O)OCC(=O)Nc2ccc(C)c(S(=O)(=O)N3CCCCC3)c2)ccc1O	BAZ2B inh inconclusive, GLS inhibitor inconclusive, JMJD2A Tudor 35µM, G9a block inconclusive
O=C(Nc1ccc(N2CCCCC2)cc1)c1ccc2c(c1)OCCO2	JMJD2A Tudor inconclusive, G9a block 3.55µM
C=CCc1ccc(OCCN2CCc3ccccc3C2)c(OC)c1	BAZ2B inh 50.1µM, HP1b chromo inh inconclusive, JMJD2A Tudor inconclusive, G9a block 10µM
Cc1cccc(C)c1NC(=O)CN1CCCCCC1	none (no result: BAZ2B inh, HP1b chromo inh, JMJD2A Tudor)
O=C(Nc1ccc2c(c1)OCCO2)C1c2ccccc2OCC(=O)N1Cc1cccnc1 (configuration not stated)	none (no result: BAZ2B inh, HP1b chromo inh, JMJD2A Tudor, G9a block)
Cc1ccc(C(=O)OC2CCN(c3ccc([N+](=O)[O-])cc3)CC2)cc1	none
CN(C)CCSc1nnc(-c2ccccc2)o1	G9a block 39.8µM
Cc1cccc(/N=C/c2c(O)cc(C)oc2=O)n1	JMJD2A Tudor inconclusive, G9a block 12.6µM
Cc1cccc(-n2c(O)c(C=Nc3ccccc3O)c3ccccc3c2=O)n1	none
Cc1ccc(C)c(N(CC(=O)NCc2ccco2)C(=O)CNS(=O)(=O)c2ccc(F)cc2)c1	none
CNS(=O)(=O)c1cccc(C(=O)OCC(=O)c2c(N)n(Cc3ccccc3)c(=O)n(C)c2=O)c1	none (no result: BAZ2B inh, G9a block)
C#CCOc1ccc(/C=C2/C(=O)NN(c3ccc(F)cc3)C2=O)cc1OC	G9a block 35µM
Cc1ccc(S(=O)(=O)N/N=C/c2ccc(C(=O)O)cc2)cc1	G9a block 11µM
CN(C)Cc1c[nH]c2nccnc12	none (no result: BAZ2B inh, HP1b chromo inh, JMJD2A Tudor, G9a block)
COc1cc(/C=C2\SC(=O)N(c3cccc(Cl)c3)C2=O)cc([N+](=O)[O-])c1O	BAZ2B inh 8.9µM, GLS inhibitor inconclusive, HP1b chromo inh inconclusive, JMJD2A Tudor 4µM (no result: G9a block)
CC1CCN(C(CNS(=O)(=O)c2ccccc2)c2ccccc2)CC1 (configuration not stated)	none
